Reference: PubChem BioAssay AID504357 (The Scripps Research Institute Molecular Screening Center, 2011)
Screen size: about 340,000 compounds; about 700 (0.21%) were called active. The list comes from a sample in which actives are over-represented; it also holds similar structures and randomly drawn compounds. Values without a mark were called inactive. Rule as the data show it: active = inhibition above about 22% (passing the limit was not always enough); inactive = the rest.

What follows are compounds tested against Mu-type opioid receptor (Homo sapiens) + Delta-type opioid receptor (Homo sapiens) (UniProt P35372+P41143) (assay: OPRM1-OPRD1 heterodimer inverse agonism – cell-based, luminescence, primary screen (AID 504357;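 also: 0% = cells with DMSO and 100% = wells without cells with DMSO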)). Conditions: cell-based MOR-DOR heterodimer luminescence, at 9.3 µM, stronger effect = higher value.
Sequence of Mu-type opioid receptor (Homo sapiens) + Delta-type opioid receptor (Homo sapiens) (P35372 whole entry, looked up): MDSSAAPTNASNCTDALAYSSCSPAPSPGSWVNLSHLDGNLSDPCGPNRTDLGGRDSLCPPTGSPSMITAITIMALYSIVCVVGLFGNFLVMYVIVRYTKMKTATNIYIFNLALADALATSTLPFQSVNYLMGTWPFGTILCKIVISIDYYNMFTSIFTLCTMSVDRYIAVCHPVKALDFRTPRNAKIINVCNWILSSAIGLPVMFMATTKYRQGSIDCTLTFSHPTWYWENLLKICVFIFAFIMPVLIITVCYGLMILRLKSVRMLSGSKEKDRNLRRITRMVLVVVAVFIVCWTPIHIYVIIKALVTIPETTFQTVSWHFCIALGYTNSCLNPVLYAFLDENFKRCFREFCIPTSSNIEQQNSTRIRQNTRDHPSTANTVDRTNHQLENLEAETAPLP
Sequence of Mu-type opioid receptor (Homo sapiens) + Delta-type opioid receptor (Homo sapiens) (P41143 whole entry, looked up): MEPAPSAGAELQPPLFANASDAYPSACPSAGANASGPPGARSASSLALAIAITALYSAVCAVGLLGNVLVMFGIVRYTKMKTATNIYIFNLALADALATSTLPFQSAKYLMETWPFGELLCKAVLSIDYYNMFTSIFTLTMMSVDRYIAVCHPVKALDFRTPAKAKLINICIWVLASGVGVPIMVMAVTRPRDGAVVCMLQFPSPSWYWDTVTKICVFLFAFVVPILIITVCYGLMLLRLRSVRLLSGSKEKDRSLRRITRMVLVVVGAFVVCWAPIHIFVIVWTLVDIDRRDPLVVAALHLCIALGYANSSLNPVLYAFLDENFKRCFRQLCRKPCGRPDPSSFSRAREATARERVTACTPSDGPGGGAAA

| Compound | inhibition |
| --- | --- |
| O=C(NC(c1ccc(Cl)cc1)P(=O)(Oc1ccccc1)Oc1ccccc1)OCc1ccccc1 (stereo not given) | -3.43% |
| CN(C)CC1CCCCC1=O (stereo not given) | 10.9% |
| CCC(=O)OC(Cc1ccccc1)(c1ccccc1)C(C)CN(C)C (stereo not given) | 8.03% |
| CCOC(=O)c1c(N)n(CCN2CCOCC2)c2nc3ccccc3nc12 | 30.9% (active) |
| CC1=CC(=Cc2sc3ccccc3[n+]2C)C=C(C)O1 | 17.5% (active) |
| CCC(=O)CC(c1ccc([N+](=O)[O-])cc1)c1c(O)c2ccccc2oc1=O (stereo not given) | 14.4% |
| CC/C(=N\NC(=O)c1ccccc1O)c1c(O)n(Cc2ccccc2)c(=O)[nH]c1=O | 9.92% |
| Clc1ccc2nc3c(c(-c4ccccc4)c2c1)CNCC3 | 8.41% |
| CC(=NCc1ccc2c(c1)OCO2)c1c(O)[nH]c(=O)[nH]c1=O | -10.5% |
| COC(=O)C1=C(c2ccc(F)cc2OCc2ccccc2)C[C@@H]2CC[C@H]1N2C(=O)NCc1ccc2[nH]ccc2c1 | -2.75% |
| CCc1nnc(NS(=O)(=O)c2ccc(N=Cc3c(O)n(-c4ccccc4)c(=O)[nH]c3=O)cc2)s1 | 14.4% |
| O=C(OCCN1CCOCC1)C1(c2ccccc2)CCCC1 | 1.05% |
| COc1cc(Cn2c(N)c(C(=O)NCc3ccco3)c3nc4ccccc4nc32)cc(OC)c1OC | 1.03% |
| CCOC(=O)c1c(N)n(Cc2ccccc2)c2nc3ccccc3nc12 | 37% (active) |
| CC(C)Nc1nc(Cl)nc(NC(C)C)n1 | 6.88% |
| Cc1nn(-c2ccccc2)c(C)c1NC(=O)COC(=O)Cc1ccccc1 | 21% |
| CC(=O)OC1C2(CC3N4C(=O)C5(CO)SSC4(CC31O)C(=O)N5C)OC(C)C(C)(C)C2=O (stereo not given) | 102% (active) |
| CC(C)(C)c1ccc(OC(=O)N2CCCCC2)cc1 | -27.7% |
| CNCC(O)c1cc(F)c(OCc2ccccc2)c(OCc2ccccc2)c1F (stereo not given) | -9.33% |
| CN(C)S(=O)(=O)c1cc(C(=O)N2CCC(C(=O)O)(c3ccccc3)CC2)ccc1Cl | 19.2% |
